In the library only some 0.59% were active in any assay of this set; here they are far more common.
Integrin act MD: integrin-mediated muscular dystrophy alleviation activation; AID 624291; 350,000 tested, 0.064% active; alpha7betagal myoblasts, beta-gal FDG fluorescence, 48 h; Potency, µM (titrated, usually from 38.3 µM), for the others: top-dose activation, hits mostly activators; active means well fitted activation curve with a large enough effect; inconclusive means small, poorly fitted or top-dose-only effect; inactive means no such curve, though single readings can be large or run the other way;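 further: potency means the concentration at half of the fitted maximal effect; 100% = response of the positive control SU9516; nearly all actives have a fitted effect of over 60% in size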
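Alpha7betagal+/- myoblasts (passage 13) were plated 16-24 hr, then exposed to compounds (1:260 dilution of DMSO stock) for 48 hours at 37C. After MPER lysis, β-galactosidase reporter activity was read as FDG fluorescence (ex 480/em 540) after 30 minutes.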
Giardia killer: kills Giardia lamblia; Giardia lamblia trophozoite viability; activity change, % at 7.66 µM, hits read low; 340,000 tested, 0.15% active; AID 540267; in the data active means activity change below about -80%; inconclusive means between about -30% and that limit;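 further: parasites exposed to compound for two days anaerobically before the ATP read; on the % scale 0 is the no-effect control and ±100 the full control effect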
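Each well holds 100 Giardia trophozoites and compound. After two days (48 hrs) at 37 deg C in anaerobic conditions, ATP is quantified by luminescence.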
Rango-impB inh: inhibitors of Rango-importin beta complex formation | Potency, µM (titrated, usually from 92.2 µM), inactives show at the top dose inhibition of complex formation | 340,000 tested, 0.031% active | Rango CFP/YFP FRET sensor + importin beta, 45 min | Q14974;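 further: potency means the concentration at half of the fitted maximal effect; 0% = DMSO wells and 100% = buffer wells lacking importin beta; nearly all actives have a fitted effect of over 15% in size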
Target sequence (Q14974 whole entry, looked up): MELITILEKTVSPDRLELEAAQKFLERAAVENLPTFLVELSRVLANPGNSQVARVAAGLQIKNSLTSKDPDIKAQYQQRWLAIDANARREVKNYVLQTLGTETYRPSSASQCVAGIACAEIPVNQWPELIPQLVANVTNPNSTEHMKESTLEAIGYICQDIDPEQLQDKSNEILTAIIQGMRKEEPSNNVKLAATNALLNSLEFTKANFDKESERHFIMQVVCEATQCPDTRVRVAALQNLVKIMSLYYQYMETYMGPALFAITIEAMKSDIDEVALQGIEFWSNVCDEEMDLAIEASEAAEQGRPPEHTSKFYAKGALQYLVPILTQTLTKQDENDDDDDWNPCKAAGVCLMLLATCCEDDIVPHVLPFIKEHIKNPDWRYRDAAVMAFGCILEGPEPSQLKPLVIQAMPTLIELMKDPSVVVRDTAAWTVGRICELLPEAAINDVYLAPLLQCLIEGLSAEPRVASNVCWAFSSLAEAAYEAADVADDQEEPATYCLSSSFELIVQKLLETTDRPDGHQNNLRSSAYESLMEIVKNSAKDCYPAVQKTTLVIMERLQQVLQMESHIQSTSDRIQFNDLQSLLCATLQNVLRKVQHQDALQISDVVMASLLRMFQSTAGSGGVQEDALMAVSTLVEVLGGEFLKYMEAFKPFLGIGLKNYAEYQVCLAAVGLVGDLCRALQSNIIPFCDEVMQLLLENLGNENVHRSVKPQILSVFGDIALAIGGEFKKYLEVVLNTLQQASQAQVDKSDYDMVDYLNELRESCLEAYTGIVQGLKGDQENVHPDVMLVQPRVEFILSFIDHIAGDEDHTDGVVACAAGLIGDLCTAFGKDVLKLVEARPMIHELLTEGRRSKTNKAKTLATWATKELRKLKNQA
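Inhibition scored from the CFP 486 nm/YFP 530 nm FRET ratio 45 min after adding 0.125 microM importin beta to 50 nM Rango biosensor preincubated 5 min with compound (room temperature, PBS with DTT, Tween-20, BSA). No-importin wells as positive control.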
uPA generation: blocks generation of uPA at the cell surface. 330,000 tested, 0.31% active. cell surface uPA generation assay, qHTS. Potency, µM (series often up to 38.3 µM), without a hit: at the top dose activity change, negative = inhibition, usual class: inhibitors; active means well fitted inhibition curve with a large enough effect; inconclusive means small, poorly fitted or top-dose-only effect; inactive means no such curve, though single readings can be large or run the other way; tested in mouse RAW 264.7 cells; further: potency means the concentration at half of the fitted maximal effect; on the % scale 0 is the no-effect control and ±100 the full control effect; nearly all actives have a fitted effect of over 55% in size
Rango release inh: inhibitors of RanGTP-induced Rango-importin beta complex dissociation; Potency, µM (highest dose often 46.1 µM), without a hit: at the highest dose activity change, negative = inhibition; 340,000 tested, 0.071% active; Biochemical FRET Rango-importin beta, RanGTP-induced dissociation; further: potency means the concentration at half of the fitted maximal effect; % of control where 0% means no effect; nearly all actives have a fitted effect of over 45% in size
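Rango FRET biosensor (snurportin-1 IBB flanked by N-terminal EYFP and C-terminal CFP10) at 0.1 uM, with 0.25 uM importin beta in PBS, 1mM DTT, 0.02% Tween-20, 0.1% BSA. 0.6 uM Ran, 2mM GTP and 0.2 uM RCC1 were then added for 45 min at room temperature. Inhibition read as loss of FRET rise.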
* hit, by the source's call. Unless noted, the call rests on the fitted dose curve.

Cc1ccc(S(=O)(=O)N2CCN(c3nc(-c4cscn4)nc4ccccc34)CC2)cc1 was read as Giardia killer 6.
CCOC(=O)C(C)Oc1cccc2c(=O)n(CC(=O)NCc3ccc(F)cc3)ccc12 (configuration not stated) was read as Integrin act MD -6%, Giardia killer -12, Rango-impB inh -1%, uPA generation 0.32µM* and Rango release inh 0%.
CCCCn1nc(C(=O)NCC(c2cccs2)N2CCOCC2)c2ccccc2c1=O (configuration not stated) was read as Integrin act MD -19%, Giardia killer -5, Rango-impB inh 1%, uPA generation 11µM* and Rango release inh -3%.
Screening CCN1C(=O)[C@H]2[C@@H](c3ccc(C(F)(F)F)cc3)N[C@]3(CCCN(Cc4ccc(C)cc4)C3=O)[C@H]2C1=O returned Integrin act MD 14%.
`CCCCNc1c(-c2ccc(SC3CCCCC3)cc2)nc2ccccn12` gave Integrin act MD -20%, Giardia killer 30, Rango-impB inh inconclusive, uPA generation inconclusive and Rango release inh inconclusive.
Screening Cn1c([N+](=O)[O-])cnc1N1CCN(c2nncs2)C1=O returned Integrin act MD -9%, Giardia killer -93*, Rango-impB inh -2%, uPA generation -1% and Rango release inh 21%.
Screening C[C@H]1C=CC(=O)C[C@H]1c1c(F)cccc1Cl returned Giardia killer 14.
`COc1ccc(-c2nsc3c(N4CCCCC4C)ncnc23)cc1` (configuration not stated) gave Integrin act MD -1%, Giardia killer inconclusive, Rango-impB inh -2%, uPA generation 3.2µM* and Rango release inh -10%.
CN(C(=O)OC(C)(C)C)c1ccc(-c2nc3ccccc3s2)cc1 was read as Giardia killer inconclusive, Rango-impB inh 1%, uPA generation 2µM* and Rango release inh 15%.
For C=CC[n+]1ccc(/C=C2\C=Cc3cc(C)ccc3N2CC)c2ccccc21 the results were Integrin act MD -62%, Giardia killer 23, Rango-impB inh inconclusive, uPA generation 2.5µM* and Rango release inh -1%.
`O=C1C2CCCN2C(=O)N1CCCCN1CCN(c2cccc(Cl)c2)CC1` (configuration not stated) gave Integrin act MD -21%, Giardia killer 17, Rango-impB inh 1%, uPA generation 2.8µM* and Rango release inh 0%.
For Cc1nc2c(-c3ccc(F)cc3)cnn2c(N)c1-c1ccccc1 the results were Integrin act MD -8%, Giardia killer inconclusive, Rango-impB inh 5%, uPA generation 3.2µM* and Rango release inh -6%.
O=[N+]([O-])c1cc(S(=O)(=O)Nc2ccc(Cl)cc2)ccc1N/N=C/c1ccncc1 was read as Integrin act MD inconclusive, Giardia killer 0, Rango-impB inh 1%, uPA generation 4% and Rango release inh 2%.
For COc1cc(C(=O)NC(=S)NNC(=O)c2cnccn2)cc(OC)c1OC the results were Integrin act MD -7%, Giardia killer inconclusive, Rango-impB inh 0%, uPA generation 10µM* and Rango release inh -17%.
Cc1ccc(C(=O)CSc2nnc(C3CC3)n2C2CC2)s1 was read as Integrin act MD inconclusive, Giardia killer 9, Rango-impB inh inconclusive, uPA generation -5% and Rango release inh -8%.
For CS(=O)(=O)c1sc(C#N)c2c1C(=O)CC(c1ccccc1)C2 (configuration not stated) the results were Integrin act MD inconclusive, Giardia killer -7, Rango-impB inh 0%, uPA generation 8.9µM* and Rango release inh -15%.
For Cc1ccc(C2=NCCn3c2c2ccc(C(F)(F)F)cc2[n+]3[O-])cc1 the results were Integrin act MD -14%, Giardia killer -84*, Rango-impB inh 1%, uPA generation -4% and Rango release inh 0%.
Screening Cc1ccc2c(c1)[C@H]1[C@H](CO2)[C@H](c2ccccc2)[C@]2(C)C(=O)Nc3cc(F)ccc3C(=O)N12 returned Integrin act MD -25%, Giardia killer -6, Rango-impB inh 0%, uPA generation 7.1µM* and Rango release inh 2%.
Screening CCOC(=O)CC(S(=O)(=O)c1ccccc1)S(=O)(=O)c1ccccc1 returned Integrin act MD -67%.
Screening CC1CN(C(=O)c2ccc(-c3cccc(C(F)(F)F)c3)o2)CC(C)O1 (configuration not stated) returned Integrin act MD -2%, Giardia killer -5, Rango-impB inh 0%, uPA generation 4% and Rango release inh 3%.
Screening Cc1ccc(C2=NCCn3nc4cc(C(F)(F)F)ccc4c32)cc1 returned Integrin act MD -15%, Giardia killer 7, Rango-impB inh -2%, uPA generation -1% and Rango release inh inconclusive.
`COC(=O)C1C[C@@H]2C3=C(C(=O)[C@@](C)(NC(=O)c4ccccc4)C3[C@H](C(=O)OC)C1)[C@H](C)n1c(=O)n(-c3ccccc3)c(=O)n12` (some centres not stated) gave Giardia killer -21.
COc1ccc(C2NC(c3ccc4c(c3)OCO4)=CC(c3ccccc3O)N2)cc1OC (configuration not stated) was read as Giardia killer -15.
Screening Cc1ccc(C)c(Nc2cc(C)nc(-c3ccccc3O)n2)c1 returned Integrin act MD -24%, Giardia killer -13, Rango-impB inh 1%, uPA generation 7.1µM* and Rango release inh 24%.
Screening CC(CCc1ccc(O)cc1)NCCc1ccc(O)c(O)c1 (configuration not stated) returned Giardia killer 6, Rango-impB inh -3%, uPA generation 7.9µM* and Rango release inh 21%.
Screening COC(=O)Nc1ccc(SCC(=O)c2cccc([N+](=O)[O-])c2)cc1 returned Integrin act MD -39%, Giardia killer -6, Rango-impB inh -1%, uPA generation inconclusive and Rango release inh 15%.
For COc1cccc(C(=O)Nc2ccc(NC(=O)C3C4C=CC(C4)C3C(=O)O)cc2)c1 (configuration not stated) the results were Integrin act MD -9%, Giardia killer 6, Rango-impB inh 2%, uPA generation inconclusive and Rango release inh 40%.
Cc1cc2ccccn2c1C(=O)c1ccc([N+](=O)[O-])cc1[N+](=O)[O-] was read as Integrin act MD -21%, Giardia killer -86*, Rango-impB inh 2%, uPA generation 2% and Rango release inh 2%.
Screening CC(C)(C)OC(=O)N1CCCC(C(=O)Nc2ccc(C(=O)NCc3ccccc3)cc2)C1 (configuration not stated) returned Integrin act MD 20%, Giardia killer 3, Rango-impB inh 1%, uPA generation -1% and Rango release inh 10%.
Cn1c(CC(=O)Nc2ccccc2)cc2ccccc21 was read as Integrin act MD -3%, Giardia killer -17, Rango-impB inh 1%, uPA generation 4.5µM* and Rango release inh 7%.
